This is an account of results in PubChem BioAssay AID720555 (National Center for Advancing Translational Sciences (NCATS), 2013).

Inconclusive results are not listed. Active and inactive are the calls of the source. Calls follow the shape of the dose curve; as a rule, active = well fitted inhibition curve with a large enough effect; inconclusive = small, poorly fitted or top-dose-only effect; inactive = no such curve, though single readings can be large or run the other way.

Chain of RecQ-like DNA helicase BLM (Homo sapiens) (P54132 whole entry, looked up): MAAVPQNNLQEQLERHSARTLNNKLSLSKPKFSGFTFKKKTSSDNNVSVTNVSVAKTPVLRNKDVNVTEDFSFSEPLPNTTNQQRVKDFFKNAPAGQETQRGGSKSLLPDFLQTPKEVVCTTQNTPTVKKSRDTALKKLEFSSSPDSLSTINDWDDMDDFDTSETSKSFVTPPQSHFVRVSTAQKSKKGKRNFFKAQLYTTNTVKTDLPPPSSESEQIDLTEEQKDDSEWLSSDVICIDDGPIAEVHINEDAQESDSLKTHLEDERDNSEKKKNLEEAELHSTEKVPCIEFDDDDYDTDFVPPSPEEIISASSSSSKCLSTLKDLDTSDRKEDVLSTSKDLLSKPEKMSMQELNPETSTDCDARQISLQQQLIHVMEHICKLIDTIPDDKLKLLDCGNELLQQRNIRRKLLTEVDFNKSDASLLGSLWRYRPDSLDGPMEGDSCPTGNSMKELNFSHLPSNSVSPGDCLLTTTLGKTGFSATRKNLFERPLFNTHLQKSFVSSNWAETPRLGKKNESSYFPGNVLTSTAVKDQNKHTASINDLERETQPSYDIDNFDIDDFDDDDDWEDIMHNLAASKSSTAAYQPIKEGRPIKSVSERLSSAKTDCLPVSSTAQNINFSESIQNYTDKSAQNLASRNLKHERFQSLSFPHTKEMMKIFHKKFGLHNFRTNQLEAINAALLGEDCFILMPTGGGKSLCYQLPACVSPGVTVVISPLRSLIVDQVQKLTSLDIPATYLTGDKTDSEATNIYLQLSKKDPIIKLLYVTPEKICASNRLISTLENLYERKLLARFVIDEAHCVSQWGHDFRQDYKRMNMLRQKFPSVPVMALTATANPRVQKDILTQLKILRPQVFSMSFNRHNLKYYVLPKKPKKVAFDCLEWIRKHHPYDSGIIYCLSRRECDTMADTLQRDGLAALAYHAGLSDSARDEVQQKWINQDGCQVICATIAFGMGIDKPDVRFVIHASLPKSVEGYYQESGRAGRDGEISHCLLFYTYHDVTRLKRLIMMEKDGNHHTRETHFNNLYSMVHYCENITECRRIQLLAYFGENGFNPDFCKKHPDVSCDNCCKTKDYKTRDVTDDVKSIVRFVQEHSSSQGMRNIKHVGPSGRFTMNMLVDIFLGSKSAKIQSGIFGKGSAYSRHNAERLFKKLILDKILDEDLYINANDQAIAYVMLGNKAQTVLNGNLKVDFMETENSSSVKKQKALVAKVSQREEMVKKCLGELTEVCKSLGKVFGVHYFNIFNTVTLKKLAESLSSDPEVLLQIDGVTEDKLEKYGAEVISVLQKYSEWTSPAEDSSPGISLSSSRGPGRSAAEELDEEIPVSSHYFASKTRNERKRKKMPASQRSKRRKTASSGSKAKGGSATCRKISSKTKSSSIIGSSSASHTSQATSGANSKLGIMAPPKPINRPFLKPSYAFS

The target in the experiment is RecQ-like DNA helicase BLM (Homo sapiens) (UniProt P54132). As to the kind of experiment: qHTS for Inhibitors of Bloom's syndrome helicase (BLM): Helicase DNA unwinding fluorescent orthogonal confirmatory assay for SAR. Conditions: fluorescence, orthogonal confirmation; series mostly up to 55.6 µM; activity change, negative = inhibition: at the top concentration. In outline:
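Gel-based orthogonal unwinding test: native PAGE separated substrate from single-stranded product of a fluorescent DNA duplex processed by purified BLM (2mM ATP, 50mM NaCl, room temperature). Bands were quantified and normalised against no-enzyme and no-inhibitor wells.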
In general terms: Quantitative high-throughput screening tests each substance at several concentrations.
As to `S=C(Nc1ccc(Cl)c(Cl)c1)Nc1nnc(-c2ccncc2)s1`, the Potency was 3.98 µM (active).
On the same count and under the same terms, then `O=C(Nc1nnc(-c2ccncc2)s1)Nc1ccc(Cl)c2ccccc12`, with 14.1 µM (active).
Turning to `O=C(Nc1ccc(F)c(C(F)(F)F)c1)Nc1ccc(-c2ccncc2)s1`, the “activity change, negative = inhibition” value was -13.1% [at 53.6 µM] (inactive).
Take `O=C(Nc1cc(C(F)(F)F)cc(C(F)(F)F)c1)Nc1nnc(-c2ccncc2)s1`: the Potency is 12.6 µM (active).
Same read-out and setting: then `Cc1cc(NC(=O)Nc2nnc(-c3ccncc3)s2)ccc1Br`, with 12.6 µM (active).
`O=C(Nc1ccc2ccccc2c1)Nc1nnc(C2CCCCC2)s1`: the “activity change, negative = inhibition” value is 10.8% (inactive).
For `O=C(Nc1ccc2ccccc2c1)Nc1cccc(-c2ccncc2)n1`, the Potency was 8.91 µM (active).
The same measure, in the same setting: then `N#Cc1cccc(NC(=O)Nc2nnc(-c3ccncc3)s2)c1`, with 8.91 µM (active); and `O=C(Nc1ccc(-c2cn[nH]c2)cc1)Nc1nnc(-c2ccncc2)s1`, with 31.6 µM (active); and `O=C(Nc1cc(F)cc(F)c1)Nc1nnc(-c2ccncc2)s1`, with 15.8 µM (active).
With `O=c1c(Nc2ccc(Br)c(Br)c2)c(Nc2nnc(-c3ccncc3)s2)c1=O`, the Potency was 6.31 µM (active).
Still for that read-out and setting: then `N#Cc1cc(NC(=O)Nc2nnc(-c3ccncc3)s2)ccc1Cl`, with 0.398 µM (active); and `Cc1cc(Nc2c(Nc3nnc(-c4ccncc4)s3)c(=O)c2=O)ccc1Cl`, with 22.4 µM (active).
On the same count and under the same terms, then `Cc1cc(NC(=O)Nc2nnc(-c3cccnc3)s2)ccc1Br`, with 5.62 µM (active); and `Nc1cc(NC(=O)Nc2nnc(-c3ccncc3)s2)ccc1Cl`, with 11.2 µM (active).
In the case of `O=C(Nc1ccc2ccccc2c1)Nc1nnc(-c2ccncc2)o1`, the “activity change, negative = inhibition” value is -6.58% (inactive).
On the same count and under the same terms, then `Cc1cc(NC(=O)Nc2nnc(C3CCCCC3)s2)ccc1Cl`, with 8.63% (inactive); and `CC(=O)c1ccc(NC(=O)Nc2nnc(-c3ccncc3)s2)cc1`, with 3.44% (inactive).
